Inconclusive results are not listed. Calls of active or inactive are those of the source. Unless noted, calls come from the whole dose curve; as a rule, active = well fitted curve in the direction sought with a large enough effect in the repeat runs; inconclusive = weak or mixed curves; inactive = no such curve, though single readings can be large; an effect the other way counts as inactive or inconclusive. Positions of bridges follow the written chain, without caps; N, C: chain ends. Non-standard residues stand in square brackets, D forms with d. Residues, ends and D or L forms follow the SMILES beside them. hArg = N=C(N)NCCCC[C@H](N)C(=O)O; Mpa = O=C(O)CCS
What was measured:
[1] = qHTS RealTime-Glo MT Cell Viability Assay in HEK293 cells - 8 hour (AID 1224887); note: top concentration of the series differs between compounds; nearly all actives have a fitted effect of over 50% in size
Summary of the method: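 Luminescence readout at each listed time point; HEK293, 600 cells/well, RealTime-Glo MT reagent added with cells; compounds pinned (23 nL in DMSO) after 5 h at 37 C; continuous culture at 37 C.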

[2] = A CellTox Green Cytotoxicity Assay to monitor cytotoxicity in HEK293 cells - 16 hour (AID 1224888); note: nearly all actives have a fitted effect of over 35% in size
Summary of the method: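 Read-out: fluorescence of a cell-impermeant cyanine dye staining DNA of dead cells, proportional to cytotoxicity. HEK293, 600 cells/well with reagent, compound (23 nL DMSO) added after 5 h; reads at 0, 8, 16, 24, 32, 40 h.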

[3] = qHTS RealTime-Glo MT Cell Viability Assay in HepG2 cells - 0 hour (AID 1224889); note: nearly all actives have a fitted effect of over 50% in size
Summary of the method: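 HepG2 cells were seeded at 600 cells/well together with NanoLuc luciferase and a cell-permeant prosubstrate, preincubated 5 h at 37 C/5% CO2, then pin-dosed with compounds in DMSO. Nonlytic luminescence from viable cells was read at each time point.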

[4] = A CellTox Green Cytotoxicity Assay to monitor cytotoxicity in HepG2 cells - 8 hour (AID 1224890); note: nearly all actives have a fitted effect of over 45% in size
Summary of the method: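 HepG2, 600 cells/well premixed w/ CellTox Green; 5 h settle, 37 C/5% CO2; pintool cpd add (DMSO); 37 C, 40 h; fluorescence read at 0, 8, 16, 24, 32, 40 h.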

[5] = qHTS assay to identify small molecule antagonists of the estrogen receptor alpha (ER-alpha) signaling pathway using the BG1 cell line in the presence of 0.1 nM 17-beta-estradiol - cell viability counter screen (AID 1259241); note: nearly all actives have a fitted effect of over 40% in size
Summary of the method: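 In this screen, hormone-deprived VM7Luc4E2 cells were seeded at 4,000 per well, dosed with compound and 0.1 nM estradiol final, and incubated 22 hr at 37C and 5% CO2; fluorogenic live-cell protease signal reported viability.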

[6] = qHTS assay to identify small molecule antagonists of the androgen receptor (AR) signaling pathway using the MDA cell line in the presence of 0.5 nM R1881 - cell viability counter screen (AID 1259242); note: nearly all actives have a fitted effect of over 45% in size
Summary of the method: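 Live-cell protease fluorescence, CellTiter-Fluor, 30 min at 37C. Cells: MDA-kb2, 3,000/well, preincubated 5 hr. Compounds plus 0.5 nM R1881 final, 16 hr, 37C, 0% CO2.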

[7] = qHTS assay to identify small molecule phospholipidosis (PLD) inducers (AID 1259344; active = well fitted curve in the direction sought with a large enough effect; an effect the other way counts as inactive or inconclusive)
Summary of the method: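 Cells (HepG2, 900 per well) attach for 4 h, receive LipidTOX Red and compound together, incubate 24 h at 37 C, are fixed 30 min with paraformaldehyde/Hoechst, then imaged at one site per well.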

[8] = qHTS assay to identify small molecule HDAC inhibitors (AID 1259364);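 note: wild-type HCT-116 cells with endogenous class I/II HDAC activity; top concentration of the series differs between compounds; nearly all actives have a fitted effect of over 45% in size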
Summary of the method: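 HCT-116 (wild type), 1,500 cells/well, overnight; compound 2 hr 37C 5% CO2; HDAC-Glo I/II reagent 30 min RT; luminescence readout.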

[9] = qHTS assay to identify small molecule HDAC inhibitors - cell viability counter screen (AID 1259365); note: series mostly up to about 92 µM; nearly all actives have a fitted effect of over 50% in size
Summary of the method: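 Measured quantity is CellTiter-Glo luminescence from wild-type HCT-116 cells after compound incubation of 2hr at 37C, 5% CO2; reagent developed 30min at room temperature.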

[10] = qHTS assay to identify small molecule agonists of the sonic hedgehog signaling (Shh) pathway - cell viability counter screen (AID 1259366); note: nearly all actives have a fitted effect of over 50% in size
Summary of the method: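 In quantitative high-throughput format, 3T3 Gli1-Luc cells were exposed to compounds for 24hr and multiplexed for viability using CellTiter-Fluor, incubated 1hr at 37C before the fluorescence read.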

[11] = qHTS assay to identify small molecule antagonists of the sonic hedgehog signaling (Shh) pathway - cell viability counter screen (AID 1259367); note: nearly all actives have a fitted effect of over 55% in size
Summary of the method: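 Cytotoxicity was assessed in parallel with Shh reporter activity by measuring live-cell protease fluorescence (CellTiter-Fluor) in NIH/3T3 cells stably carrying Gli1-Luc, treated with compound under conditioned medium stimulation for 23 hr plus 1 hr reagent incubation.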

[12] = qHTS assay to identify small molecule agonists of the sonic hedgehog signaling (Shh) pathway (AID 1259368; calls by dose curve;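 note: NIH/3T3-derived 3T3Gli1-Luc cells carrying a stable Gli1-driven firefly luciferase reporter; series mostly up to about 92 µM; nearly all actives have a fitted effect of over 15% in size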)
Summary of the method: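 Read-out: firefly luciferase luminescence from a Gli1 response element reporter stably integrated in NIH/3T3-derived 3T3Gli1-Luc cells, measured 30 min at room temperature after reagent addition. Compound exposure lasted 24 hr at 37 C, 5% CO2.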

[13] = qHTS assay to identify small molecule antagonists of the sonic hedgehog signaling (Shh) pathway (AID 1259369; calls by dose curve; note: nearly all actives have a fitted effect of over 45% in size)
Summary of the method: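 Luminescence readout: firefly Luc under Gli1 response element in 3T3Gli1-Luc cells (NIH/3T3 clone). Antagonist mode, stimulation by conditioned medium; compound exposure 24hr at 37 C, 5% CO2.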

[14] = qHTS assay to identify small molecule agonists of the androgen receptor (AR) signaling pathway in the presence of an antagonist - cell viability counter screen (AID 1259379);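 note: MDA-kb2 human breast cancer cells carrying an MMTV luciferase reporter; series mostly up to about 92 µM; nearly all actives have a fitted effect of over 25% in size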
Summary of the method: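 Viability counter screen: CellTiter-Fluor fluorescence, measured in the same wells as the luciferase read-out. MDA-kb2 cells, 3,000/well, with nilutamide at 3.0uM final and compounds at 15 concentrations, 16 hr at 37C, 0% CO2.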

[15] = qHTS assay to identify small molecule agonists of the estrogen receptor beta (ER-beta) signaling pathway - cell viability counter screen (AID 1259380); note: nearly all actives have a fitted effect of over 30% in size
Summary of the method: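 Luminescence read-out (CellTiter-Glo, 30 min, room temp) taken in the same wells as the beta-lactamase reporter assay; ER-beta-UAS-bla HEK293T cells exposed to DMSO-dissolved compounds for 16 hr at 37C in 2% charcoal-stripped FBS medium.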

[16] = molecular target: Estrogen receptor (Homo sapiens) (UniProt P03372); test: qHTS assay to identify small molecule antagonists of the estrogen receptor alpha (ER-alpha) signaling pathway using the BG1 cell line in the presence of 0.1 nM 17-beta-estradiol (AID 1259244); note: nearly all actives have a fitted effect of over 50% in size
Summary of the method: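 Luminescence after ONE-Glo (30 min, room temperature) measured ERE-luciferase activity in VM7Luc4E2 cells treated 22 h with compound and 0.1 nM final 17beta-estradiol as stimulator.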

[17] = molecular target: Androgen receptor (Homo sapiens) (UniProt P10275); test: qHTS assay to identify small molecule agonists of the androgen receptor (AR) signaling pathway in the presence of an antagonist (AID 1259381; calls by dose curve; note: nearly all actives have a fitted effect of over 15% in size)
Summary of the method: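 Luciferase read-out (ONE-Glo, 30min room temperature) in MDA-kb2 MMTV-reporter cells; agonist mode run in presence of AR antagonist nilutamide, 3.0uM final. Compounds tested as 15-point series, 16hr exposure at 37C, 0% CO2.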

[18] = molecular target: Androgen receptor (Homo sapiens) (UniProt P10275); test: qHTS assay to identify small molecule antagonists of the androgen receptor (AR) signaling pathway using the MDA cell line in the presence of 0.5 nM R1881 (AID 1259243); note: nearly all actives have a fitted effect of over 50% in size
Summary of the method: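 MDA-kb2, MMTV-luc (AR/GR elements); 3,000 cells/well; cpd + 0.5 nM R1881 final; 16 hr 37C, 0% CO2; ONE-Glo 30 min RT; luminescence.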

[19] = molecular target: Estrogen receptor beta (Homo sapiens) (UniProt Q92731); test: qHTS assay to identify small molecule agonists of the estrogen receptor beta (ER-beta) signaling pathway (AID 1259377; active = well fitted activation curve with a large enough effect in the signal ratio in the repeat runs, not every such curve was filed as active; the % refers to the signal ratio)
Summary of the method: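 Reporter cells (HEK293T, ER-beta-UAS-bla) receive compounds or DMSO after a 6 hr pre-incubation. They then incubate 16 hr at 37C/5% CO2, and fluorescence from LiveBLAzer B/G substrate is measured after 2 hours at room temperature.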

[20] = molecular target: Estrogen receptor beta (Homo sapiens) (UniProt Q92731); test: qHTS assay to identify small molecule antagonists of the estrogen receptor beta (ER-beta) signaling pathway (AID 1259378; active = well fitted inhibition curve with a large enough effect in the signal ratio in the repeat runs, not every such curve was filed as active; the % refers to the signal ratio)
Summary of the method: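 ER-beta-UAS-bla HEK293T (GripTite) cells in 2% charcoal-stripped FBS medium were preincubated 6 hr at 37C, dosed with compound, then stimulated with 1 nM E2 (final) for 16 hr; beta-lactamase reporter read by B/G FRET fluorescence after 2 hr substrate loading.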

Measured: Potency

Androgen receptor (Homo sapiens), sequence (P10275 whole entry, looked up): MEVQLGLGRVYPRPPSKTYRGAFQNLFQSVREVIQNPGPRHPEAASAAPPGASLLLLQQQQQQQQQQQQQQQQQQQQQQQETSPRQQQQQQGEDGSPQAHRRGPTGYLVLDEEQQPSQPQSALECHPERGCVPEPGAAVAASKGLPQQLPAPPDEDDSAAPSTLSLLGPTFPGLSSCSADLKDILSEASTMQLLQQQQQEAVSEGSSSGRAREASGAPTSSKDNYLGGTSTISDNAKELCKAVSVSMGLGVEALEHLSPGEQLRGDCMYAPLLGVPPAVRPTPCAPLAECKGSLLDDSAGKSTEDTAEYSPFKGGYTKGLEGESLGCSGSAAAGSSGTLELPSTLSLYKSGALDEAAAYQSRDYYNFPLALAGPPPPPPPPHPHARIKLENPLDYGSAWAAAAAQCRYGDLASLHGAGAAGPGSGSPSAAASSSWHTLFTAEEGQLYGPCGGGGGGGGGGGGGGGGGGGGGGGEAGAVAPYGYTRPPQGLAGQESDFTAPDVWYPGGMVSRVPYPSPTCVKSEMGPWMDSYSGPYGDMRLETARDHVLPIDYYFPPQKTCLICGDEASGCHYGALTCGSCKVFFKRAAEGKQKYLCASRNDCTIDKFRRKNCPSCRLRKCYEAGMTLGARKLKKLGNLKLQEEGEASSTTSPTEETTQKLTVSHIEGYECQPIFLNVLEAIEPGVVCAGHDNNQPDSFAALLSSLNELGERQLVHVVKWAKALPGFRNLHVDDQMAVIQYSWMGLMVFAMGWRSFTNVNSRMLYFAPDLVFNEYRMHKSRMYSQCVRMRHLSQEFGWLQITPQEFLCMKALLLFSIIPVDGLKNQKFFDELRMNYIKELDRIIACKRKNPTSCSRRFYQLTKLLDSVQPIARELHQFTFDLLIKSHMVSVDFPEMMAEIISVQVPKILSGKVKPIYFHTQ
Estrogen receptor beta (Homo sapiens), sequence (Q92731 whole entry, looked up): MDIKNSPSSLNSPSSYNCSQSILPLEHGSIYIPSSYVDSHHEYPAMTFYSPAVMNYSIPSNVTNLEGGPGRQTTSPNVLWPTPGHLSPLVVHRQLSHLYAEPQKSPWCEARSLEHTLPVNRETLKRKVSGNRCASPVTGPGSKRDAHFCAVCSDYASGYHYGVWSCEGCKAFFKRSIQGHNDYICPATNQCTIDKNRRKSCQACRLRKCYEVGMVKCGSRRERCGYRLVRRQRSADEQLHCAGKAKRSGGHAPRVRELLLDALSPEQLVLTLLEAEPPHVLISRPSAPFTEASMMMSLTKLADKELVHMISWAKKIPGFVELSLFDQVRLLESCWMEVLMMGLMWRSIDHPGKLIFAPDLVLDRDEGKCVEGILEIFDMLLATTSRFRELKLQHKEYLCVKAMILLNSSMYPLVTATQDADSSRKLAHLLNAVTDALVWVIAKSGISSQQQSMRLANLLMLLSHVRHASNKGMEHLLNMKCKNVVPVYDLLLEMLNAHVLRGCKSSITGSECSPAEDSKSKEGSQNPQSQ
Estrogen receptor (Homo sapiens), sequence (P03372 whole entry, looked up): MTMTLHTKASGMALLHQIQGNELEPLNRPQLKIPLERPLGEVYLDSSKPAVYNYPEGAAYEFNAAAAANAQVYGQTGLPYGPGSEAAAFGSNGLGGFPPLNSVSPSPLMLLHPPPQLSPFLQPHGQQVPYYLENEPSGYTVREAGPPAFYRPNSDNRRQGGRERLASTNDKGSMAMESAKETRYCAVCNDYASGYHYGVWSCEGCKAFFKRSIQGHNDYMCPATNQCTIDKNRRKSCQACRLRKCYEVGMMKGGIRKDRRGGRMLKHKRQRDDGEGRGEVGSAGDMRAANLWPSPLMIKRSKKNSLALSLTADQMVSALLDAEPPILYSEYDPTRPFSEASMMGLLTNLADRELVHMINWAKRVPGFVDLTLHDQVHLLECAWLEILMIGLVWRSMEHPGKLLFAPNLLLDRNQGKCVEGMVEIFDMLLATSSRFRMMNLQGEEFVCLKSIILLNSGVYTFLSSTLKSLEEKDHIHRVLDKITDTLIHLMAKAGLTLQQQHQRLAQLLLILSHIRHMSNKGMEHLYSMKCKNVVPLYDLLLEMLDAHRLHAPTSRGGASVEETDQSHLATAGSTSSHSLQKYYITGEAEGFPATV

OCC(O)CN1CCN(c2ccccc2)CC1 (stereo not drawn)
not listed: [16] | [17] | [18] | [19] | [20]
inactive: all other assays above

COc1ccc2c(c1)c1c3n2CCN(C)C3=NCC1
not listed: [6] | [18] | [19] | [20]
inactive: all other assays above

C=CCOC(=O)CCCCCC
not listed: [6] | [7] | [15] | [16]
inactive: all other assays above

NC(=O)[C@@H]1CSSCCC(=O)N[C@@H](CCCCN=C(N)N)C(=O)NCC(=O)N[C@@H](CC(=O)O)C(=O)N[C@@H](Cc2c[nH]c3ccccc23)C(=O)N2CCC[C@H]2C(=O)N1 ([Mpa][hArg]GDWPC-NH2; disulfide 1-7)
not listed: [6] | [17] | [18] | [19] | [20]
inactive: all other assays above

CC1(C)Cc2cccc(N)c2O1
not listed: [6] | [7] | [17] | [18] | [19] | [20]
inactive: all other assays above

Cc1cc(-c2ccccc2)nnc1NCCN1CCOCC1
not listed: [3] | [7] | [17] | [18]
inactive: all other assays above

CC(S)C(C)S (stereo not drawn)
not listed: [6] | [7]
inactive: all other assays above

CCOc1ccccc1OCC1CNCCO1 (stereo not drawn)
not listed: [3] | [7]
inactive: all other assays above

— PubChem BioAssay (Tox21)
